Test [1] has as its target human Retinoid X Receptor beta (RXRb), RXRB (gene 6257) (UniProt P28702). Put plainly: ATG_RXRb_TRANS: Attagene TRANS-FACTORIAL HepG2 Assay for human Retinoid X Receptor beta (RXRb) (AID 2283013; active = hit-call score of the fitted dose curve at least 0.9, where 1 is the maximum). A digest of the protocol: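 After a 24 h incubation with test chemical, transfected HepG2 cells carrying NR-Gal4 fusions and GAL4-UAS reporter transcription units yield RNA whose reporter cDNA is FAM-labelled, HpaI-cut and sized by capillary electrophoresis; increases over DMSO are scored.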

Read-out in test [2]: E-selectin (Homo sapiens) (UniProt P16581)
Nature of the test: BSK_3C_Eselectin: BioMAP Diversity Plus: 3C Assay for Eselectin Biomarker Activity (AID 2283015).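 For outcome: cell surface E-selectin protein quantified by ELISA 24 h after dosing.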 As to conditions: primary human endothelial cells (HUVEC); actives raise or lower the signal. A digest of the protocol: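 HUVEC, 3C stimulation; compound exposure 24 h; E-selectin by ELISA; gain- or loss-of-signal fitted bidirectionally vs DMSO baseline.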

Read-out in test [3]: Interleukin-1 alpha (IL1a), IL1A (gene 3552)
Nature of the test: BSK_BE3C_IL1a: BioMAP Diversity Plus: BE3C Assay for Interleukin-1 alpha (IL1a) Biomarker Activity (AID 2283016). As to conditions: primary human bronchial epithelial cells; actives raise or lower the signal. A digest of the protocol: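 Measured in human lung primary bronchial epithelial cells: IL-1a by ELISA at 24 h after dosing, with bidirectional fitting against DMSO.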

Read-out in test [4]: Monocyte Chemoattractant Protein-1 (MCP1), CCL2 (gene 6347)
Nature of the test: BSK_3C_MCP1: BioMAP Diversity Plus: 3C Assay for Monocyte Chemoattractant Protein-1 (MCP1) Biomarker Activity (AID 2283017). Particulars: primary human endothelial cells (HUVEC); actives raise or lower the signal. The essentials: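 HUVEC, 3C system; 24 h chemical exposure; MCP-1 by ELISA; bidirectional curve fit vs DMSO baseline.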

Read-out in test [5]: Monocyte Chemoattractant Protein-1 (MCP1), CCL2 (gene 6347)
Put plainly: BSK_4H_MCP1: BioMAP Diversity Plus: 4H Assay for Monocyte Chemoattractant Protein-1 (MCP1) Biomarker Activity (AID 2283018). As to conditions: primary human endothelial cells (HUVEC); actives raise or lower the signal. A digest of the protocol:
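Primary human umbilical vein endothelium is exposed to chemical for 24 h before MCP-1 is assayed by ELISA. Concentration-response fitted bidirectionally relative to DMSO.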

Read-out in test [6]: Human Leukocyte Antigen - DR isotype (HLADR), HLA-DRA (gene 3122)
Put plainly: BSK_3C_HLADR: BioMAP Diversity Plus: 3C Assay for Human Leukocyte Antigen - DR isotype (HLADR) Biomarker Activity (AID 2283019).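 For outcome: ELISA of cell-surface HLA-DR on HUVEC 24 h after dosing.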 As to conditions: primary human endothelial cells (HUVEC); actives raise or lower the signal. The essentials:
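HUVEC, 3C stimulation, 24 h post-dose; HLA-DR by ELISA; bidirectional curve fit vs DMSO baseline; gain or loss of signal scored.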

Read-out in test [7]: Interleukin-8 (IL8), CXCL8 (gene 3576)
Nature of the test: BSK_3C_IL8: BioMAP Diversity Plus: 3C Assay for Interleukin-8 (IL8) Biomarker Activity (AID 2283020). As to conditions: primary human endothelial cells (HUVEC); actives raise or lower the signal. The essentials: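 Using DMSO-treated wells as the baseline, bidirectional curve fitting was applied to ELISA-measured IL-8 from human umbilical vein endothelial cultures sampled 24 h after compound addition.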

Read-out in test [8]: Monokine induced gamma interferon (MIG), CXCL9 (gene 4283)
Put plainly: BSK_3C_MIG: BioMAP Diversity Plus: 3C Assay for Monokine induced gamma interferon (MIG) Biomarker Activity (AID 2283021).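 For AC50: MIG protein level measured by immunoassay in the treated endothelial cultures.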 As to conditions: primary human endothelial cells (HUVEC); actives raise or lower the signal. The essentials: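 ELISA-measured MIG in dosed HUVEC 3C cultures at 24 h, analysed by bidirectional fitting with DMSO defining baseline activity.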

In test [9] the target is human Thyroid Receptor alpha (THRa1), THRA (gene 7067) (UniProt P10827). Nature of the test: ATG_THRa1_TRANS: Attagene TRANS-FACTORIAL HepG2 Assay for human Thyroid Receptor alpha (THRa1) (AID 2283014; active = hit-call score of the fitted dose curve at least 0.9, where 1 is the maximum). A digest of the protocol:
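Transient HepG2 transfection, NR-Gal4 chimera driving GAL4-UAS reporters; 24 h compound exposure; total RNA, oligo(dT) RT, PCR, fluorescent primer extension, capillary electrophoresis. Upward direction vs DMSO control.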

Molecules are shown by their SMILES. Records with an inconclusive call do not appear. Active and inactive are the calls of the source. Rule for the calls, unless noted: active = hit-call score of the fitted dose curve at least 0.9, where 1 is the maximum; inactive = score below 0.9.

Sequence of human Thyroid Receptor alpha (THRa1), THRA (gene 7067) (P10827 whole entry, looked up, the tested form may be a part): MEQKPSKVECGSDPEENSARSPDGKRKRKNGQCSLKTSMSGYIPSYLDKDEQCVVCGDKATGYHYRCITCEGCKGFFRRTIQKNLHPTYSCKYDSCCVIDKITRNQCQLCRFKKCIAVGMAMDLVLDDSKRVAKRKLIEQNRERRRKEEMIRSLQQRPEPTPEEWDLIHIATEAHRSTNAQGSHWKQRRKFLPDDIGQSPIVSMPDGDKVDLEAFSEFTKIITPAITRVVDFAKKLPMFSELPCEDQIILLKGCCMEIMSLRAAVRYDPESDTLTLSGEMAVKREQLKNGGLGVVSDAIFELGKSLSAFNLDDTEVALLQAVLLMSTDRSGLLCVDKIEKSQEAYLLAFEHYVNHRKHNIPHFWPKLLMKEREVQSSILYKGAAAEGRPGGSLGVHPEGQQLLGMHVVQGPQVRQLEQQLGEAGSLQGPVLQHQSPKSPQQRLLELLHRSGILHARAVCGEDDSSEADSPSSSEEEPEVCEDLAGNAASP
Sequence of E-selectin (Homo sapiens) (P16581 whole entry, looked up): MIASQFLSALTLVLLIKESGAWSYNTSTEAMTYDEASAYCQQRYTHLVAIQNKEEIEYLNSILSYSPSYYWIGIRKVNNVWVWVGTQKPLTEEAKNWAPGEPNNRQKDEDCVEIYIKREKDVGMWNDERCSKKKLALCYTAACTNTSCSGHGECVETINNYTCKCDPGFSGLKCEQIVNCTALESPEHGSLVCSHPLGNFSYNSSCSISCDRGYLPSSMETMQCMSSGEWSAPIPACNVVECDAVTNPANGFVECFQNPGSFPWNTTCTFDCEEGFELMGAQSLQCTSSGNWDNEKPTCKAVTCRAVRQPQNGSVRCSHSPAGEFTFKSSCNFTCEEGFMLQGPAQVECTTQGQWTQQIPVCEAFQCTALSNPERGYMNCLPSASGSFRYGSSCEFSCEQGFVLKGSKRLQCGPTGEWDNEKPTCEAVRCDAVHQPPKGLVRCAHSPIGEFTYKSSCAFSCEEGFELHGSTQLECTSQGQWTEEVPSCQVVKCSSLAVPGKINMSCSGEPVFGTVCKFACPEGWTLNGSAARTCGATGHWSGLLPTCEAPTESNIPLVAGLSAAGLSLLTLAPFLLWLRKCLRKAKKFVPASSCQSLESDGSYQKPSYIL
Sequence of human Retinoid X Receptor beta (RXRb), RXRB (gene 6257) (P28702 whole entry, looked up, the tested form may be a part): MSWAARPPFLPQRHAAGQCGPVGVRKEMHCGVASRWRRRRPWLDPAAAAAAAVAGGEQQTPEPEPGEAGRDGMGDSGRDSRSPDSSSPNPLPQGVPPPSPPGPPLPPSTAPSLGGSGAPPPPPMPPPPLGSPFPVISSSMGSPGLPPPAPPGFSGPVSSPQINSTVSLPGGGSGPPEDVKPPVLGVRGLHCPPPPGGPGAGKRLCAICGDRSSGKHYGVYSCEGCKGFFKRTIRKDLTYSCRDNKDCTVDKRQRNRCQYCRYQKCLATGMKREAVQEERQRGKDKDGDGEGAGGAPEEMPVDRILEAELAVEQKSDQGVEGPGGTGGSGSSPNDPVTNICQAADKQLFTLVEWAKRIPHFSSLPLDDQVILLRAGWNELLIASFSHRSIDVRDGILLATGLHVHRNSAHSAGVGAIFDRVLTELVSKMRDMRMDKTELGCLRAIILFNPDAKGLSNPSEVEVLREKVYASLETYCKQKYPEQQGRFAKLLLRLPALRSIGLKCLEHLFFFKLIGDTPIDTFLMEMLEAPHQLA

What is called AC50 is the midpoint of the concentration-response curve, whichever way the signal moves. In the case of `CCCCCCCCCCCCc1ccccc1`, the half-maximal activity concentration (AC50) is 61.2 µM (active) in test [1] and 33.2 µM (active) in [6]. The outcome in test [2], in test [3], in [4], in test [5], in [7] and in test [8] was inactive.

Regarding `COc1ccc(-n2nc(C(F)F)cc2-c2ccc(S(C)=O)cc2)cc1` (centres undefined), the call in [1], in test [2], in test [3], in [4], in test [5] and in [6] was inactive. In addition, the result in test [7] and in test [8] was inactive.

For the compound `Cc1ccc(O)cc1`, the result in test [2], in test [3], in test [4], in [5], in test [6] and in test [7] was inactive. Also, the outcome in [8] was inactive.

Turning to `CC(=O)c1ccc2c(c1)[C@H](NC(=O)c1ccc(F)cc1)[C@@H](O)C(C)(C)O2`, the outcome in test [2], in [3], in [4], in [5], in test [6] and in test [7] was inactive. For the same compound, the outcome in test [8] was inactive.

With `COc1ccc(/C=C/S(=O)(=O)NC(=O)c2ccc(C)cc2Cl)cc1`, the outcome in test [2], in test [3], in test [4], in test [5], in test [6] and in test [7] was inactive. For the same compound, the outcome in test [8] was inactive.

With `NC(=O)NO`, the outcome in [2], in [3], in [4], in test [5], in test [6] and in [7] was inactive. Moreover, the result in test [8] was inactive.

On to `COc1cccc(-c2ccc(/C=C\CN3CCCCCC3)cc2Cl)c1`, for which, in test [9], the compound was classed as inactive. The AC50 in test [2] is 28.6 µM (active); in [3], 29 µM (active); in test [4], 30.9 µM (active); in test [5] it was 25 µM (active); in test [6], 27.8 µM (active); in test [7], 31.9 µM (active). Also, in test [8], the concentration at half-maximal activity (AC50) is 34.3 µM (active).

Regarding `C=CC(=C)CCC=C(C)C`, the outcome in [1], in test [2], in test [3], in test [4], in [5] and in test [6] was inactive. Further, the result in test [7] and in [8] was inactive.

For `O=C1CCC(N2C(=O)c3ccccc3C2=O)C(=O)N1` (centres undefined), the compound was called inactive in test [9], in test [2], in [3], in [4], in test [5] and in test [6]. The outcome in [7] and in test [8] was inactive.

Consider `CC1=CC(=O)CC(C)(C)C1`, for which the result in test [2], in test [3], in test [4], in [5], in test [6] and in test [7] was inactive. In addition, the outcome in [8] was inactive.

On to `CCC(C)(C)C(=O)O[C@H]1C[C@@H](C)C=C2C=C[C@H](C)[C@H](CC[C@@H]3C[C@@H](O)CC(=O)O3)[C@H]21`, for which the AC50 was 30.2 µM (active) in test [2]; 33.1 µM (active) in test [3]; 18.6 µM (active) in [4]; 0.392 µM (active) in [5]; 25.8 µM (active) in [6]; 26.5 µM (active) in [7]. In [8], the result was inactive.

Consider `CC/C(=C\C(=N/O)C(N)=O)C(C)[N+](=O)[O-]` (centres undefined), for which the outcome in test [2], in test [3], in [4], in test [5], in test [6] and in test [7] was inactive. Also, the result in test [8] was inactive.

As to `Nc1nc2ncc(CNc3ccc(C(=O)N[C@@H](CCC(=O)O)C(=O)O)cc3)nc2c(=O)[nH]1`, the result in test [9], in [2], in [3], in [4], in test [5] and in test [6] was inactive. In addition, the outcome in [7] and in [8] was inactive.

Take `CCOCCO`: the outcome in test [2], in test [3], in test [4], in test [5], in test [6] and in [7] was inactive. The outcome in test [8] was inactive.

For `On1ccccc1=S`, the call in test [9] and in [7] was inactive. The half-maximal activity concentration (AC50) in [2] was 18.3 µM (active); in test [3], 4.99 µM (active); in test [4] it was 28.8 µM (active); in test [5], 30.8 µM (active); in test [6], 12.9 µM (active); in test [8], 32 µM (active).

For `CCOC(=O)c1ccc(C2CCC(NC[C@H](O)COc3ccc(O)c(NS(C)(=O)=O)c3)CC2)cc1` (some centres undefined), the outcome in test [2], in test [3], in test [5] and in [8] was inactive. Also, the AC50 in test [4] was 27.9 µM (active); in test [6], 31.1 µM (active); in test [7], 27.7 µM (active).

Regarding `CN(C)c1ccc(Cc2ccc(N(C)C)cc2)cc1`, the result in test [9], in test [2], in [3], in [4], in test [5] and in test [8] was inactive. The figures for the AC50 in test [6] and in [7] were 31.8 µM (active) and 20 µM (active), respectively.

With `Fc1ccccc1[C@@H](F)COC1CCC(Nc2ncnc3[nH]ncc23)CC1` (some centres undefined), the outcome in test [2], in test [3], in test [5] and in [8] was inactive. Moreover, the concentration at half-maximal activity (AC50) was 30.2 µM (active) in test [4], 15.4 µM (active) in [6] and 20 µM (active) in [7].

Take `CCN(C(=O)c1cc(C)cc(OC[C@H](C)Nc2ccncc2)c1)C(C)C`: the outcome in test [2], in test [3], in test [4], in test [5], in test [6] and in test [7] was inactive. The outcome in test [8] was inactive.

Turning to `CCOCCOCCOCCO`, the result in test [9], in test [2], in [3], in test [4], in test [5] and in test [6] was inactive. The result in test [7] and in [8] was inactive.

For `CCn1nc(Cc2ccccc2)cc1C1CCN(C[C@H]2C[C@H](N(C)[C@@H](C(=O)O)C(C)C)C[C@@H]2c2cccc(F)c2)CC1`, the outcome in [2], in [3], in test [4], in test [5], in test [6] and in [7] was inactive. Moreover, the result in [8] was inactive.

Consider `CC(C)=CCCC(C)CCO` (centres undefined), for which the result in [2], in test [3], in test [4], in test [5], in test [6] and in test [7] was inactive. In addition, the outcome in test [8] was inactive.

With `Nc1cccc(N)c1`, the compound was called inactive in test [9], in test [2], in test [3], in test [4], in test [5] and in test [6]. Further, the outcome in test [7] and in test [8] was inactive.

Turning to `Clc1nc(Cl)c(Cl)c(Cl)c1Cl`, the outcome in [1], in [2], in test [4], in [5] and in [8] was inactive. For the same compound, the AC50 is 29.2 µM (active) in test [3], 31.2 µM (active) in test [6] and 14.2 µM (active) in test [7].

Source of the values: PubChem BioAssay (EPA / NIEHS).
